This is an account of results in PubChem BioAssay AID1851 (National Center for Advancing Translational Sciences (NCATS), 2009).

About 5,100 (32%) of roughly 16,000 compounds were called active. About 25% were inconclusive and are not listed. Calls come from the whole dose curve; as a rule, active = well fitted curve in the direction sought with a large enough effect; inconclusive = small, poorly fitted or top-dose-only effect, or effect the other way; inactive = no such curve, though single readings can be large or run the other way. Some of the results follow.
% is set by controls: 0 for no effect and ±100 for the full control effect.

Sequence of Cytochrome P450 3A4 (Homo sapiens) (P08684 whole entry, looked up): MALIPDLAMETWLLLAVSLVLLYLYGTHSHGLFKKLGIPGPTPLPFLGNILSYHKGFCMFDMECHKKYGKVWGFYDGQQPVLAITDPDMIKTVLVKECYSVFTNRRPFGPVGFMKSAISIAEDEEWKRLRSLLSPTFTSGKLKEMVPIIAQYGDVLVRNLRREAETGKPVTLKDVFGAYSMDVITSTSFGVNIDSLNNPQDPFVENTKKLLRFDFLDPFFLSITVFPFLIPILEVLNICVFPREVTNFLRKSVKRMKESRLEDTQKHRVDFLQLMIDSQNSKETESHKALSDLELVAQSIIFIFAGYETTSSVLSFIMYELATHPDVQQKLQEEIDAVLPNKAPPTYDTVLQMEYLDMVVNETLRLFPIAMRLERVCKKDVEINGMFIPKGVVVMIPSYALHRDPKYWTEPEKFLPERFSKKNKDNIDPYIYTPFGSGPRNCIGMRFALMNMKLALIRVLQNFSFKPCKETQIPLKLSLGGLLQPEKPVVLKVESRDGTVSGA

This experiment concerns the target Cytochrome P450 3A4 (Homo sapiens) (UniProt P08684). Nature of the experiment: Cytochrome panel assay with activity outcomes. The conditions noted are these: recombinant CYP, pro-luciferin dealkylation, luminescence, p450-cyp3a4; series mostly up to 57.1 µM.
Turning to `CSc1nnc2c(n1)OC(C)N(C(=O)c1ccccc1)c1ccccc1-2` (stereo not given), the AC50 (as a rule, the midpoint of the concentration-response curve, whichever way the signal moves) was “inactive”. On the same count and under the same terms, under `CCOC(=O)N1CCC(NC(=O)C2CCN(S(=O)(=O)N3CCCC3)CC2)CC1` stands “inactive”; under `CN(C)c1nc(-c2ccccc2C(F)(F)F)nc2ccccc12`, “inactive”; under `O=C(c1ccc(Cl)c(Cl)c1)c1cc(-c2ccccn2)c(N2CCOCC2)s1`, 14.1 µM (active).

In the case of `COc1ccc(NC(=O)N2CCCC3(CCNCC3)C2)cc1`, the AC50 was 25.1 µM (active). On to `CCC(=O)NC(=S)Nc1ccc(NC(=O)COc2ccc(Cl)cc2Cl)cc1`, for which the AC50 was 12.6 µM (active). Still for that read-out and setting: with `Nc1[nH]n2c(=O)c3c(nc2c1N=Nc1ccccc1)CCCC3` the figure was 5.01 µM (active). Still for that read-out and setting: under `Cc1ccc(NC(=O)c2cc(NC(=O)CCCC(=O)O)ccc2Cl)cc1Cl` stands “inactive”; under `COc1ccc(OC)c(S(=O)(=O)N2CCC(C(=O)Nc3ccc(C)c(C)c3)CC2)c1`, 5.01 µM (active); under `CCOC(=O)c1c(C)oc2c1c(C=NC1CCS(=O)(=O)C1)c(O)c1ccccc12` (stereo not given), “inactive”. Turning to `COCCNc1ccnc(-c2ccccc2C(F)(F)F)n1`, the AC50 result was “inactive”. Same read-out and setting: with `O=C(CSC1CC(=O)N(CC(c2ccccc2)c2ccccc2)C1=O)Nc1ccc(Cl)cc1` (stereo not given) the figure was 8.91 µM (active); with `CCCNC(=O)OC[C@@H]1O[C@H](CCO/N=C(\C)CCC(=O)OC[C@@H]2O[C@H](c3ccccc3)C=C[C@@H]2Oc2ccc(OC)cc2)C=C[C@@H]1Oc1ccc(OC)cc1`, 5.01 µM (active); with `CCOc1ccc2c(c1)nc(SCC(=O)c1ccc(Br)s1)n2C`, 6.31 µM (active). The same measure, in the same setting: with `N#Cc1ccc(CN2CCC3(CC2)CCN(C(=O)c2cc(C(F)(F)F)cc(C(F)(F)F)c2)CC3)cc1` the entry was “inactive”; with `COc1cc2c3c(c1OC)C1(C=CC(=O)C=C1)CC3N(C(=O)c1ccccc1)CC2` (stereo not given), “inactive”. Still for that read-out and setting: under `NC(=O)C1CCN(C(=O)OCc2ccccc2)CC1` stands “inactive”.

Consider `CON1C(=O)C(=O)N(OC)C2CCCCC21` (stereo not given), for which the AC50 entry was “inactive”. In the case of `COc1cccc(Nc2ncc3nc(-c4cccs4)c(=O)n(CCC#N)c3n2)c1`, the AC50 was 6.31 µM (active). The same measure, in the same setting: with `CN(N=O)C(=O)N[C@H]1C(O)OC(CO)[C@@H](O)[C@H]1O` (stereo not given in full) the entry was “inactive”; with `CC1=C(C(=O)Nc2cccnc2)C(c2cccnc2)n2nc(-c3cccs3)nc2N1` (stereo not given), 14.1 µM (active); with `Cc1ccc(Cc2cnc(NC(=O)c3cccs3)s2)cc1`, 7.94 µM (active). Same read-out and setting: under `COCCn1c(=O)c(-c2ccc(OC)cc2)nc2cnc(N3CCNCC3)nc21` stands 15.8 µM (active); under `Cc1cc(NC(=O)Nc2ccc3c(ccn3C)c2)sn1`, 12.6 µM (active); under `CCC/C=C(\CCC)C(NC(=O)c1cccs1)c1ccc(C(F)(F)F)cc1` (stereo not given), 2.51 µM (active). Still for that read-out and setting: under `OCCN=C1CCCc2c1[nH]c1ccc(Br)cc21` stands “inactive”; under `CCCCSc1nnc(-c2ccc(C)cc2)n1C`, “inactive”. As for `Cc1[nH]nc(-c2ccc(O)cc2O)c1-c1ccc(Cl)cc1`, the AC50 is 3.55 µM (active). As to `CC1(C)S[C@@H]2[C@H](NC(=O)[C@@H](NC(=O)N3CCNC3=O)c3ccccc3)C(=O)N2[C@H]1C(=O)O`, the AC50 result was “inactive”. Consider `CN(C)CCCN1CC(C(=O)O)CC1=O` (stereo not given), for which the AC50 result is “inactive”. As to `Cc1ccccc1-c1nccc(NCc2cccnc2)n1`, the AC50 was 3.98 µM (active). Regarding `CCOC(=O)c1ccc(NC(=O)C2CCCO2)cc1` (stereo not given), the activity, negative = inhibition was -7.73% [at 11.4 µM] (inactive). In the case of `CC1CCN(CC(=O)Nc2cccc([N+](=O)[O-])c2)CC1`, the AC50 result was “inactive”. On the same count and under the same terms, with `COc1ccc(O[C@H]2C=C[C@@H](c3ccccc3)O[C@@H]2CO/N=C(\C)CCN2CCCc3nc(C)c(C)cc32)cc1` the figure was 3.16 µM (active). On to `Cc1ccccc1-n1nc2c(c1NC(=O)c1ccc(S(=O)(=O)N(C)C)cc1)CSC2`, for which the AC50 is 14.1 µM (active). Consider `C(=C1/CCCC2=C1Nc1ncnn1C2c1ccccc1)/c1ccccc1` (stereo not given), for which the AC50 result is “inactive”. On the same count and under the same terms, under `Cc1ccc(N2C(=O)CC(c3ccsc3)C3=C2CC(C)(C)CC3=O)cc1` (stereo not given) stands 2.24 µM (active); under `CN(C)C(=O)c1ccc(-c2ccc3ncnc(NCc4ccccc4)c3c2)cc1`, 15.8 µM (active). On the same count and under the same terms, under `CCOC(=O)NC(=O)CSc1nc2ccc(OCC)cc2[nH]1` stands 28.2 µM (active). For the molecule `COCC(=O)N1CCC2(CCCN(Cc3ccccc3)C2)CC1`, the AC50 result was “inactive”. As to `CCCn1nc2cc(C(=O)NCCCCc3ccccc3)ccc2c1OCC`, the AC50 was 15.8 µM (active). On the same count and under the same terms, under `COc1ccccc1-c1cc(NCc2cccc(C)c2)ncn1` stands 6.31 µM (active).

Take `Cc1ccc(NC(=O)NNC(=O)Cn2nc(-c3ccccc3)c(-c3ccccc3)c(C#N)c2=O)cc1`: the activity, negative = inhibition was 26.4% [at 0.457 µM] (inactive). `FC(F)(F)c1nc2ccccc2nc1N/N=C\c1ccccc1`: the AC50 was 15.8 µM (active). Still for that read-out and setting: under `COc1ccc(CNC(=O)/C=C/c2ccc(OCCCF)cc2)cc1` stands 5.01 µM (active).

Take `Cc1cccc(N(CC(=O)NC2CCCC2)C(=O)c2cc3cc4cccc(C)c4nc3s2)c1C`: the AC50 was 4.47 µM (active).

On to `O=C(Cc1ccc(Cl)cc1)N1CCN(C(=O)c2ccco2)CC1`, for which the AC50 result was “inactive”. Same read-out and setting: with `C#CCCCO/N=C1/C[C@@H](O)[C@@H](O)[C@@H]2[C@H]3C(=O)N(c4ccc(F)cc4F)C(=O)[C@@H]3CC[C@H]12` the figure was 3.98 µM (active); with `Cc1cccc(CNc2nc(-c3cccnc3)nc3ccccc23)c1`, 1 µM (active); with `CC(=O)c1cnc2cc(C)nn2c1C`, “inactive”.

As for `CC(C)CN1CCCC2(CCN(C(=O)c3cnccn3)CC2)C1`, the AC50 was 25.1 µM (active). Take `COC(=O)CSc1nc(C)cc(C(F)(F)F)c1C#N`: the activity, negative = inhibition is -14.9% [at 2.29 µM] (inactive).

Turning to `COc1cc(/C=C2/C(=N)N3C=CSC3=NC2=O)ccc1OCCCOc1ccccc1C`, the AC50 is 15.8 µM (active). Still for that read-out and setting: with `O=C1COc2ccc(OCc3ccc(F)cc3)cc21` the entry was “inactive”; with `CN[C@H]1[C@@H](O[C@@H]2[C@H](O[C@@H]3[C@@H](O)[C@@H](O)[C@@H](N=C(N)N)[C@@H](O)[C@@H]3N=C(N)N)O[C@H](C)[C@@]2(O)C=O)O[C@@H](CO)[C@@H](O)[C@H]1O`, “inactive”; with `COc1ccc(Oc2ncc3nc(C)c(=O)n(-c4ccccc4)c3n2)cc1`, 5.01 µM (active). Still for that read-out and setting: with `Cc1ccc2cc(C)c3nnc(SCC(=O)NCc4ccco4)n3c2c1` the figure was 22.4 µM (active); with `CC(C)c1nnc(NC(=O)c2sc3ccccc3c2Cl)s1`, “inactive”. As for `CC(C)CO/N=C1/C[C@@H](O)[C@@H](O)[C@@H]2[C@@H]3C(=O)N(C[C@@H]4CCCO4)C(=O)[C@H]3CC[C@@H]12`, the activity, negative = inhibition was -19.4% [at 11.4 µM] (inactive). Consider `CCN(CC)CC[n+]1ccc2c(C)c3[nH]c4ccc(O)cc4c3c(C)c2c1`, for which the activity, negative = inhibition is -18.3% [at 11.4 µM] (inactive).

As to `COCCn1c(=O)c(-c2cccc(C#N)c2)nc2cnc(Oc3ccccc3)nc21`, the AC50 was 25.1 µM (active). On the same count and under the same terms, with `CCCSc1nc(NCc2ccco2)c2c3c(sc2n1)COC(C)(C)C3` the figure was 15.8 µM (active). On to `CCN(CC)c1nc(Nc2ccccc2)nc(Oc2ccc(C(=O)OC)cc2)n1`, for which the AC50 entry was “inactive”.

Consider `Nc1nc2c(c(=O)[nH]1)N(C=O)[C@H](CNc1ccc(C(=O)N[C@@H](CCC(=O)O)C(=O)O)cc1)CN2`, for which the AC50 entry was “inactive”. `CCC[C@@H]1C[C@@]1(CCC)C(NS(=O)(=O)c1cccc2cccnc12)c1ccc(Cl)cc1` (stereo not given in full): the AC50 is 0.794 µM (active).

`CCn1c(C)nc2cc(S(=O)(=O)C(F)F)ccc21`: the activity, negative = inhibition was 9.09% [at 11.4 µM] (inactive).

In the case of `CC1(C)CC(=O)C2=C(C1)N(c1ccc(F)cc1)C(N)=C(C#N)C2c1cccs1` (stereo not given), the AC50 was 1 µM (active).

`CSc1cccc(NC(=O)c2ccc(Cl)nc2)c1`: the AC50 entry was “inactive”. On the same count and under the same terms, under `CC(=O)Nc1ccc2nc(C3CCCCC3)[nH]c2c1` stands “inactive”. Same read-out and setting: under `COc1ccccc1C(=O)N/C(=C/c1ccc(Br)cc1)C(=O)NCC(=O)O` stands 8.91 µM (active); under `COc1cccc(-c2ccc3ncnc(NCc4cccs4)c3c2)c1`, 7.94 µM (active). The same measure, in the same setting: under `CCCS(=O)(=O)N1CCN(CC2CC=CCC2)CC1` (stereo not given) stands “inactive”. As for `O=C(O)c1ccc(NCc2nc3cc4ccccc4cc3[nH]2)cc1`, the activity, negative = inhibition was -11.9% [at 11.4 µM] (inactive). For the molecule `O=C1CN2CCN(CC2)CC(=O)Nc2ccc(cc2)S(=O)(=O)c2ccc(cc2)NC(=O)CN2CCN(CC2)CC(=O)Nc2ccc(cc2)S(=O)(=O)c2ccc(cc2)N1`, the activity, negative = inhibition is -29.8% [at 11.4 µM] (inactive). As for `COCCNc1ncnc2ccc(-c3cccc(NS(C)(=O)=O)c3)cc12`, the AC50 is 15.8 µM (active). On to `CCN(CC)C[C@@H]1CCCCN1CC(=O)N1c2ccccc2C(=O)Nc2cccnc21`, for which the AC50 is 12.6 µM (active). As to `CN1CCN(c2ncc3nc(-c4cccs4)c(=O)n(Cc4cccs4)c3n2)CC1`, the AC50 was 10 µM (active).

Regarding `C/C(=N/Nc1ccc2ccccc2n1)c1ccccc1O`, the AC50 was 3.16 µM (active).

As to `Cc1ccc(C2C(=O)N(C3CCCC3)CC(=O)N2CC2COc3ccccc3O2)cc1` (stereo not given), the AC50 is 3.98 µM (active). On the same count and under the same terms, under `COC(=O)c1c(C)oc2ccc(N(C(=O)c3ccncc3)S(=O)(=O)c3ccccc3)cc12` stands 7.08 µM (active). Regarding `Cc1c(N(C)CS(=O)(=O)O)c(=O)n(-c2ccccc2)n1C`, the AC50 entry was “inactive”. Turning to `COc1ccc(C(=O)N2CCC[C@@]3(CCN(C(=O)Nc4ccccc4)C3)C2)cc1`, the AC50 was 15.8 µM (active). The same measure, in the same setting: under `O=C(CP(=O)(c1ccccc1)c1ccccc1)Nn1cnnc1` stands “inactive”; under `N#C/C(=C\c1ccc(O)c(O)c1)C(=O)NCCCc1ccccc1`, 2.51 µM (active); under `Cc1noc(NS(=O)(=O)c2ccc(N/C=C/C(=O)c3ccc4c(c3)OCO4)cc2)c1C`, 11.2 µM (active). Still for that read-out and setting: under `Cc1ccc(CSc2nc3c(c(SCC(=O)O)n2)CCCC3)cc1` stands “inactive”.

Turning to `Cc1cc(O)c(C(C)C)cc1CN1CCCCC1`, the activity, negative = inhibition is -7.75% [at 11.4 µM] (inactive).

Consider `C[N+](C)(C)CCCCCC[N+](C)(C)C`, for which the AC50 entry is “inactive”. `Cc1ccc(S(=O)(=O)N(CC(=O)NCCC2=CCCCC2)Cc2ccccc2F)cc1`: the activity, negative = inhibition is -9.36% [at 2.29 µM] (inactive). The same measure, in the same setting: under `CC(=O)OC[C@@H]1O[C@@H](O/N=C2/C[C@@H](O)[C@@H](O)[C@@H]3[C@@H]4C(=O)N(c5cccc(Oc6ccccc6)c5)C(=O)[C@H]4CC[C@@H]23)[C@H](OC(C)=O)[C@H](OC(C)=O)[C@@H]1OC(C)=O` stands -35.5% [at 11.4 µM] (inactive).

Turning to `OC[C@@H]1O[C@@H](n2cnc3c(NC4CCCC4)ncnc32)[C@H](O)[C@H]1O`, the AC50 result is “inactive”. On to `CC(C)NC(=O)N1CCC2(CC1)CCN(C(=O)c1ccco1)CC2`, for which the AC50 entry is “inactive”. On to `CCC1CC(CSc2ncn[nH]2)OC1=O` (stereo not given), for which the AC50 result was “inactive”. The same measure, in the same setting: with `COc1ccc(OCCSc2ncn[nH]2)cc1` the figure was 14.1 µM (active). Same read-out and setting: with `Cc1cc(C)c(NC(=O)CS(=O)CC(=O)NCCCc2ccccc2)c(C)c1` (stereo not given) the figure was 3.55 µM (active). On the same count and under the same terms, with `COC(=O)C1C(=O)C2=C(CC1C)NC(=O)CC2c1cccc(C)c1` (stereo not given) the figure was 14.1 µM (active).

Consider `O=c1cnc2cnc(OCc3ccccc3)nc2n1Cc1ccc(F)cc1`, for which the AC50 is 5.01 µM (active).

`COc1ccccc1NC(=O)N1CCCC1C(=O)NCc1ccc2c(c1)OCO2` (stereo not given): the AC50 is 0.355 µM (active). Consider `CC(C)(C)c1ccc(OCC(=O)N/N=C/c2cc(Br)ccc2OC(=O)c2ccco2)cc1`, for which the AC50 entry is “inactive”. The same measure, in the same setting: under `CNc1ncnc2ccc(-c3ccccc3OC)cc12` stands 20 µM (active).
